Measured values taken from PubChem BioAssay AID1159580 (chemical genetic matrix, 2015).
The whole screen tested about 5,500 compounds, of which about 2,000 (36%) were called active. Roughly 18% stayed inconclusive and do not appear here. No stated cut-off is given here; in the data, active means normalized growth mostly below about 0.91 (no sharp cut-off); inconclusive means no clear call, values can overlap the other calls; inactive means mostly above about 0.92. The list shows a part of the results.

Test: chemical genetic growth profiling, strain panel (AID 1159580);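 further: tested at 20 µM; growth read once vehicle control cultures reached saturation at 30 °C; 1 = growth at the plate median or of vehicle wells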
Details: growth OD

Measured: normalized growth

CN1CCC(=C2c3ccccc3Sc3ccccc32)CC1
inactive: S. cerevisiae deletion strains, locus YJR075W, strain HOC1, stronger effect = lower value 0.935 | S. cerevisiae deletion strains, locus YKL009W, strain mrt4, stronger effect = lower value 0.982 | S. cerevisiae deletion strains, locus YKL068W, stronger effect = lower value 1 | S. cerevisiae deletion strains, locus YKL085W, strain MDH1 (second series), stronger effect = lower value 0.999 | S. cerevisiae deletion strains, locus YKL085W, strain MDH1, stronger effect = lower value 0.999 | S. cerevisiae deletion strains, locus YKL160W, strain elf1, stronger effect = lower value 1 | S. cerevisiae deletion strains, locus YKL190W, strain CNB1, stronger effect = lower value 1 | S. cerevisiae deletion strains, locus YKR001C, strain vps1, stronger effect = lower value 0.996 | S. cerevisiae deletion strains, locus YKR026C, strain gcn3, stronger effect = lower value 1.03 | S. cerevisiae deletion strains, locus YKR091W, strain srl3, stronger effect = lower value 1.03 | S. cerevisiae deletion strains, locus YLL001W, strain dnm1, stronger effect = lower value 1.03 | S. cerevisiae deletion strains, locus YLL026W, stronger effect = lower value 1.02 | S. cerevisiae deletion strains, locus YLL041C, strain sdh2, stronger effect = lower value 1.01 | S. cerevisiae deletion strains, locus YLR027C, strain aat2, stronger effect = lower value 1.02 | S. cerevisiae deletion strains, locus YLR058C, strain SHM2, stronger effect = lower value 1 | S. cerevisiae deletion strains, locus YLR102C, strain apc9, stronger effect = lower value 1.01 | S. cerevisiae deletion strains, locus YLR113W, strain HOG1, stronger effect = lower value 0.979 | S. cerevisiae deletion strains, locus YLR221C, strain rsa3, stronger effect = lower value 1 | S. cerevisiae deletion strains, locus YLR258W, strain gsy2, stronger effect = lower value 1.04 | S. cerevisiae deletion strains, locus YLR262C, strain YPT6 (second series), stronger effect = lower value 1.13 | S. cerevisiae deletion strains, locus YLR268W, strain sec22, stronger effect = lower value 1.06 | S. cerevisiae deletion strains, locus YLR320W, strain mms22, stronger effect = lower value 1.01 | S. cerevisiae deletion strains, locus YLR330W, strain CHS5, stronger effect = lower value 0.994 | S. cerevisiae deletion strains, locus YLR342W, strain FKS1 (second series), stronger effect = lower value 0.859 | S. cerevisiae deletion strains, locus YLR342W, strain FKS1, stronger effect = lower value 1.03 | S. cerevisiae deletion strains, locus YLR357W, strain rsc2, stronger effect = lower value 1.04 | S. cerevisiae deletion strains, locus YLR370C, strain arc18, stronger effect = lower value 1.02 | S. cerevisiae deletion strains, locus YLR371W, strain rom2, stronger effect = lower value 1.02 | S. cerevisiae deletion strains, locus YLR384C, strain iki3, stronger effect = lower value 1.02 | S. cerevisiae deletion strains, locus YLR418C, strain cdc73, stronger effect = lower value 0.874 | S. cerevisiae deletion strains, locus YML016C, strain PPZ1, stronger effect = lower value 0.998 | S. cerevisiae deletion strains, locus YML032C, strain rad52, stronger effect = lower value 1.01 | S. cerevisiae deletion strains, locus YML120C, strain ndi1, stronger effect = lower value 0.985 | S. cerevisiae deletion strains, locus YML124C, strain tub3, stronger effect = lower value 1.02 | S. cerevisiae deletion strains, locus YMR058W, strain fet3, stronger effect = lower value 1.01 | S. cerevisiae deletion strains, locus YMR078C, strain ctf18, stronger effect = lower value 1 | S. cerevisiae deletion strains, locus YMR125W, strain sto1, stronger effect = lower value 1.03 | S. cerevisiae deletion strains, locus YMR129W, stronger effect = lower value 1.01 | S. cerevisiae deletion strains, locus YMR205C, strain PFK2, stronger effect = lower value 1.06 | S. cerevisiae deletion strains, locus YMR223W, strain ubp8, stronger effect = lower value 0.962 | S. cerevisiae deletion strains, locus YMR231W, strain pep5, stronger effect = lower value 1.02 | S. cerevisiae deletion strains, locus YMR263W, strain SAP30, stronger effect = lower value 0.969 | S. cerevisiae deletion strains, locus YMR307W, strain GAS1, stronger effect = lower value 1.05 | S. cerevisiae deletion strains, locus YNL067W, strain RPL9B, stronger effect = lower value 0.997 | S. cerevisiae deletion strains, locus YNL071W, strain lat1, stronger effect = lower value 1.01 | S. cerevisiae deletion strains, locus YNL128W, strain TEP1, stronger effect = lower value 1.01 | S. cerevisiae deletion strains, locus YNL153C, strain GIM3, stronger effect = lower value 0.982 | S. cerevisiae deletion strains, locus YNL183C, strain NPR1, stronger effect = lower value 0.892 | S. cerevisiae deletion strains, locus YNL209W, strain ssb2, stronger effect = lower value 1 | S. cerevisiae deletion strains, locus YNL233W, strain BNI4, stronger effect = lower value 1 | S. cerevisiae deletion strains, locus YNL248C, strain rpa49, stronger effect = lower value 0.958 | S. cerevisiae deletion strains, locus YNL250W, strain rad50, stronger effect = lower value 1.01 | S. cerevisiae deletion strains, locus YNL271C, strain bni1, stronger effect = lower value 1.02 | S. cerevisiae deletion strains, locus YNL298W, strain CLA4, stronger effect = lower value 1 | S. cerevisiae deletion strains, locus YNL307C, strain MCK1, stronger effect = lower value 0.993 | S. cerevisiae deletion strains, locus YNL322C, strain KRE1 (second series), stronger effect = lower value 1.03 | S. cerevisiae deletion strains, locus YNL322C, strain KRE1, stronger effect = lower value 1.01 | S. cerevisiae deletion strains, locus YNR049C, strain mso1, stronger effect = lower value 1.02 | S. cerevisiae deletion strains, locus YNR052C, strain pop2, stronger effect = lower value 0.973 | S. cerevisiae deletion strains, locus YOL006C, strain TOP1, stronger effect = lower value 0.879 | S. cerevisiae deletion strains, locus YOL012C, strain htz1 0.875 | S. cerevisiae deletion strains, locus YOL147C, strain pex11, stronger effect = lower value 1.01 | S. cerevisiae deletion strains, locus YOR001W, strain rrp6, stronger effect = lower value 0.97 | S. cerevisiae deletion strains, locus YOR061W, strain CKA2, stronger effect = lower value 1.01 | S. cerevisiae deletion strains, locus YOR069W, strain VPS5, stronger effect = lower value 0.996 | S. cerevisiae deletion strains, locus YOR070C, strain gyp1, stronger effect = lower value 1.02 | S. cerevisiae deletion strains, locus YOR080W, strain dia2, stronger effect = lower value 1.03 | S. cerevisiae deletion strains, locus YOR083W, strain WHI5, stronger effect = lower value 0.96 | S. cerevisiae deletion strains, locus YOR106W, strain vam3, stronger effect = lower value 0.966 | S. cerevisiae deletion strains, locus YOR136W, strain idh2, stronger effect = lower value 1.04 | S. cerevisiae deletion strains, locus YOR144C, strain elg1, stronger effect = lower value 1.01 | S. cerevisiae deletion strains, locus YOR184W, strain ser1, stronger effect = lower value 1.03 | S. cerevisiae deletion strains, locus YOR231W, strain MKK1, stronger effect = lower value 0.99 | S. cerevisiae deletion strains, locus YOR265W, strain rbl2, stronger effect = lower value 1.02 | S. cerevisiae deletion strains, locus YOR270C, strain vph1, stronger effect = lower value 0.933 | S. cerevisiae deletion strains, locus YOR290C, strain snf2, stronger effect = lower value 0.973 | S. cerevisiae deletion strains, locus YOR316C, strain cot1, stronger effect = lower value 1.01 | S. cerevisiae deletion strains, locus YPL051W, strain arl3, stronger effect = lower value 0.974 | S. cerevisiae deletion strains, locus YPL055C, strain LGE1, stronger effect = lower value 0.958 | S. cerevisiae deletion strains, locus YPL078C, strain atp4, stronger effect = lower value 0.983 | S. cerevisiae deletion strains, locus YPL106C, strain sse1, stronger effect = lower value 1.09 | S. cerevisiae deletion strains, locus YPL240C, strain hsp82, stronger effect = lower value 1.02 | S. cerevisiae deletion strains, locus YPL241C, strain CIN2, stronger effect = lower value 1 | S. cerevisiae deletion strains, locus YPL256C, strain CLN2, stronger effect = lower value 0.995 | S. cerevisiae deletion strains, locus YPR119W, strain clb2, stronger effect = lower value 1.01 | S. cerevisiae deletion strains, locus YPR141C, strain kar3, stronger effect = lower value 1.01 | S. cerevisiae deletion strains, locus YPR163C, strain tif3, stronger effect = lower value 0.993 | S. cerevisiae deletion strains, locus YPR167C, strain met16, stronger effect = lower value 1.01 | S. cerevisiae deletion strains, strain wtn01, stronger effect = lower value 1.02 | S. cerevisiae strains, strain wild type, stronger effect = lower value 0.993
active: S. cerevisiae deletion strains, locus YLR039C, strain RIC1, stronger effect = lower value 1.34 [resistant] | S. cerevisiae deletion strains, locus YLR262C, strain YPT6, stronger effect = lower value 1.44 [resistant]
